Experimental data from the supplement of paper PMC10849652.
Targets with a hit are over-represented here; the source holds about 7,900 in all. About 0.6% of all pairs of compound and target were hits.

compound: Cc1cn(-c2cc(NC(=O)c3ccc(C)c(Nc4nccc(-c5cccnc5)n4)c3)cc(C(F)(F)F)c2)cn1 [nilotinib]; assay: log2 fold change, soluble protein after heating vs DMSO (PISA); higher = thermal stabilisation; K562 cells, 10 uM, 30 min; active = over 0.2 and 3.5 SD of the protein, either way, in both replicates (recomputed)
Method in brief: (§1)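 For each measurement, 10 μM compound was applied for 30 min to K562 cells at 2×10^6 cells/mL. Aliquots were heated for 3 min across 48°C-58°C, pooled, and extracted in PBS with 0.5% NP-40 at 4°C; the supernatant after 21,000xg for 90 min was soluble protein. This was quantified by TMTpro 16plex LC-MS/MS with channel sums equalised, and thermal stability was reported relative to control samples from duplicates, on a log2 fold-change scale.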

Sequence of UniProt Q8TEQ6 (Q8TEQ6 whole entry, looked up): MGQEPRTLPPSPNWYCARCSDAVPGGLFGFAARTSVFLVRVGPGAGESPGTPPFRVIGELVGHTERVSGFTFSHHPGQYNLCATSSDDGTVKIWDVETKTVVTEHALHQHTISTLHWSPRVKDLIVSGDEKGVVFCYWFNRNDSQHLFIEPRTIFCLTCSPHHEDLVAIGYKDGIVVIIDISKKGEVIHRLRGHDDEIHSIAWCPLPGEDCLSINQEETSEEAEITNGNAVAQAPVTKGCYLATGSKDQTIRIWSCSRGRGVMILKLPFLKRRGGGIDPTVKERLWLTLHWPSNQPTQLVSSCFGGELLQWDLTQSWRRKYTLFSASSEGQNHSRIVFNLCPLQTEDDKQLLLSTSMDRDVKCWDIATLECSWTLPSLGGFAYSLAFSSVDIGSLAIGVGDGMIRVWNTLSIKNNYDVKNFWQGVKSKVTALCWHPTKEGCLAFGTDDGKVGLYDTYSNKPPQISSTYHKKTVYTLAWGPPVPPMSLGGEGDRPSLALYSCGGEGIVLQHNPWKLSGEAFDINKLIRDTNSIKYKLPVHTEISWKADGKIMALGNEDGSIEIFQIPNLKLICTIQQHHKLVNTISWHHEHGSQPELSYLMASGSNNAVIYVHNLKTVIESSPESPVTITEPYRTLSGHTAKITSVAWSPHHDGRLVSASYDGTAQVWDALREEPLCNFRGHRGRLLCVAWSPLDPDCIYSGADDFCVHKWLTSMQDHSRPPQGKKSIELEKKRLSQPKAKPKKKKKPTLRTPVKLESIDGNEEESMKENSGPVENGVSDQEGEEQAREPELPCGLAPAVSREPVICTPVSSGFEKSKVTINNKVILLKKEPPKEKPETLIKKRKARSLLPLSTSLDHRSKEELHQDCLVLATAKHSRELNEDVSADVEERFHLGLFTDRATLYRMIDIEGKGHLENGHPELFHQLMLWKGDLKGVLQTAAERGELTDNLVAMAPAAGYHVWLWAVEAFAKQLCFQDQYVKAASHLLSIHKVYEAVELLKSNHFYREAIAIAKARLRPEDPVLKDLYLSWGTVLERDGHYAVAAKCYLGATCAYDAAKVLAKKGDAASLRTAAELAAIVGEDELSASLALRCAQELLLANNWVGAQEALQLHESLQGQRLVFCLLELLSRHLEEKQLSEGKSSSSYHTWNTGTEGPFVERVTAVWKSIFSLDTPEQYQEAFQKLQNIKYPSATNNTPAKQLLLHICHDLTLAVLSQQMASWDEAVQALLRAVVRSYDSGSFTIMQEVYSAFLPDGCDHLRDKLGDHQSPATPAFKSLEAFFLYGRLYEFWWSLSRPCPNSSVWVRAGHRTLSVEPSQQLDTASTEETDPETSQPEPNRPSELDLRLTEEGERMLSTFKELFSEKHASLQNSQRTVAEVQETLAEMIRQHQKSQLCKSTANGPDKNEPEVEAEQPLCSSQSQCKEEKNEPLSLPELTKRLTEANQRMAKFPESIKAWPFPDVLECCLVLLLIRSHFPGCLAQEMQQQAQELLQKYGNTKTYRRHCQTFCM
Sequence of UniProt P49448 (P49448 whole entry, looked up): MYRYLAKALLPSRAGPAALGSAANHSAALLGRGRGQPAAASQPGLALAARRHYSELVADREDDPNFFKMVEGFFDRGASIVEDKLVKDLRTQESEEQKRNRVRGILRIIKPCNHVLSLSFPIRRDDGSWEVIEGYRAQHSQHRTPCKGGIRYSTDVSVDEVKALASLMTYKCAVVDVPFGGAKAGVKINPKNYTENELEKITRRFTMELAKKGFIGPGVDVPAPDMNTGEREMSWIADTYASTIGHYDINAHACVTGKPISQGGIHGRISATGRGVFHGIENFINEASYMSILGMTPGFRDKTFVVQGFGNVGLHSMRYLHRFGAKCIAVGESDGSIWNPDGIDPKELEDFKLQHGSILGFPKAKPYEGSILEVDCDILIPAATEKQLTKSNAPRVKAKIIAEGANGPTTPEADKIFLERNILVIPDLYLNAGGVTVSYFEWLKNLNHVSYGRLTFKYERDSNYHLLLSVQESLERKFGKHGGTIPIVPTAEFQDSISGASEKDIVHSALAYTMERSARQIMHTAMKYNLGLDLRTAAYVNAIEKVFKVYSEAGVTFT
Sequence of UniProt Q70Z53 (Q70Z53 whole entry, looked up): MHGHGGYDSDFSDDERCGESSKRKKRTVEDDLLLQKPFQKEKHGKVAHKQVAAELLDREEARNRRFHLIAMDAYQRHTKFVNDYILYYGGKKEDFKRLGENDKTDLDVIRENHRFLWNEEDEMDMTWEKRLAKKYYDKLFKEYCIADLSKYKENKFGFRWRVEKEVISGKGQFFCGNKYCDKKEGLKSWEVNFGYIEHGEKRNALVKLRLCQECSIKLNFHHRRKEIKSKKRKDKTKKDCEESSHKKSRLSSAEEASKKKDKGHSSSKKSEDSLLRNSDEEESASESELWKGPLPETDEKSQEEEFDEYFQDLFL
Sequence of UniProt Q12894 (Q12894 whole entry, looked up): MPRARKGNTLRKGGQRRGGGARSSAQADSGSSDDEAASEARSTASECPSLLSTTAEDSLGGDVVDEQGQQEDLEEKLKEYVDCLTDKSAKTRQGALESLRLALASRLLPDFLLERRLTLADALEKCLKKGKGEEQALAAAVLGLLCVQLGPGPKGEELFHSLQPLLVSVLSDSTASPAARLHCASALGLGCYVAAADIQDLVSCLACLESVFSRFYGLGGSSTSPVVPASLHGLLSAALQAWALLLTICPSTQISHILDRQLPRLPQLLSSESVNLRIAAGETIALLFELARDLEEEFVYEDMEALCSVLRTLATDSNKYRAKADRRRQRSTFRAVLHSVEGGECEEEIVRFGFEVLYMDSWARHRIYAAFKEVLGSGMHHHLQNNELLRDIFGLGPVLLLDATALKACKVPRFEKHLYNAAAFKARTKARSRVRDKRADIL
Sequence of UniProt Q96JB3 (Q96JB3 whole entry, looked up): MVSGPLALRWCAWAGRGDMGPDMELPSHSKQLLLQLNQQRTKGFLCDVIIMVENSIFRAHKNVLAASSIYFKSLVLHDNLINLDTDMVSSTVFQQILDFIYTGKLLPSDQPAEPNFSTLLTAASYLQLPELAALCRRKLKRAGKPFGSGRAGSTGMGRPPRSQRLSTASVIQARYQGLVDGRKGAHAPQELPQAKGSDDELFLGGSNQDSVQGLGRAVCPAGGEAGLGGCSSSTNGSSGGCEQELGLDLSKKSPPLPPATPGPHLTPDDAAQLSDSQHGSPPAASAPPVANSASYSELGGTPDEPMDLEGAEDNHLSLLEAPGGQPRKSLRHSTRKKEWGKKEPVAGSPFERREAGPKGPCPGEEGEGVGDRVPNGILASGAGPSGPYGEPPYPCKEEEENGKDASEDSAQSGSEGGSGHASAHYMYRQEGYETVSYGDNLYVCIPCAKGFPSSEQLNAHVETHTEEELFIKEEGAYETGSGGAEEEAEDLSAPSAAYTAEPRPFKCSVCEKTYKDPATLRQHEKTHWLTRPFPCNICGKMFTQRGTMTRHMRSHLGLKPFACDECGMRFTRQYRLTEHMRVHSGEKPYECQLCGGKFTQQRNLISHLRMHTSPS
Sequence of UniProt Q9UJ14 (Q9UJ14 whole entry, looked up): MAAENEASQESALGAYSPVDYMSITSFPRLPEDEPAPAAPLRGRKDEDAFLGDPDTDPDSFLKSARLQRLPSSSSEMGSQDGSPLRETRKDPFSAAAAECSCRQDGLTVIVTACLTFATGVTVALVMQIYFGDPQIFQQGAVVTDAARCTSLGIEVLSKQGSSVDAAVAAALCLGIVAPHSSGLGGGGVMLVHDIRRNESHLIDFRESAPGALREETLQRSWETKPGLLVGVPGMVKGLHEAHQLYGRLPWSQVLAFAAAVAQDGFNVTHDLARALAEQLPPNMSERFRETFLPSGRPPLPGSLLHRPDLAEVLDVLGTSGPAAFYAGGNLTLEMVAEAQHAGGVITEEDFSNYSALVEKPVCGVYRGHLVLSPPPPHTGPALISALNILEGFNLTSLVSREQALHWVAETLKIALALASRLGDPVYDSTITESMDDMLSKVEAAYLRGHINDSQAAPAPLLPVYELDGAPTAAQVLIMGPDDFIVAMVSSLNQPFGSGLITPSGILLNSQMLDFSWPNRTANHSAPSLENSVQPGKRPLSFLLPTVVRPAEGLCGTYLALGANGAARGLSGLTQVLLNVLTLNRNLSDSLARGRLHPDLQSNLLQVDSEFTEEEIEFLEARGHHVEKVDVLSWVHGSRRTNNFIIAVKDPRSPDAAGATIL
Sequence of UniProt P78417 (P78417 whole entry, looked up): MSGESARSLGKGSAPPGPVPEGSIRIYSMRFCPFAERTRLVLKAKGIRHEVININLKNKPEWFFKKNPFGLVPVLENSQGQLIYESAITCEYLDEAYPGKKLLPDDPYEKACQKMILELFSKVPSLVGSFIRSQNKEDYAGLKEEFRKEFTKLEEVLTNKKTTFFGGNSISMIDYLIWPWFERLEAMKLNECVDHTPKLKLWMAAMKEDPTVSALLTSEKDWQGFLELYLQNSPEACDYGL
Sequence of UniProt Q9Y5Q8 (Q9Y5Q8 whole entry, looked up): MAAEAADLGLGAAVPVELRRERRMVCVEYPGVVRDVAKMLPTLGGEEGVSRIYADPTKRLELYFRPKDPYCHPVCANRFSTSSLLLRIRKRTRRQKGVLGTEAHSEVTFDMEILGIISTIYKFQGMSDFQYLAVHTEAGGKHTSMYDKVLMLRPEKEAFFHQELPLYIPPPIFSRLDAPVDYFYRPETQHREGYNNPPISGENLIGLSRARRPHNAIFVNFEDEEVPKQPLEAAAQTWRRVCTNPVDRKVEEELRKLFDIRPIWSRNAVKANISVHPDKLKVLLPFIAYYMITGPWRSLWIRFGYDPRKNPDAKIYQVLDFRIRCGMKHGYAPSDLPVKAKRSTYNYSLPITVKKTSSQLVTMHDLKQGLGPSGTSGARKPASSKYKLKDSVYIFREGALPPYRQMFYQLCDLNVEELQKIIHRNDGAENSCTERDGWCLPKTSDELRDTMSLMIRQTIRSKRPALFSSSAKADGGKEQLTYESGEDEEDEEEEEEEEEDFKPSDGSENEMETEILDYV
Sequence of UniProt P09105 (P09105 whole entry, looked up): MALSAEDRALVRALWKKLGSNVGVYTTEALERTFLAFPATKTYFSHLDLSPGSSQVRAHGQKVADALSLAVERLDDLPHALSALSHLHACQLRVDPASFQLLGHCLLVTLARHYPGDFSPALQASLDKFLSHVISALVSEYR

Target	log2 fold change
GLUD2 (UniProt P49448)	0.478 (active)
GTF3C5 isoform 3 (UniProt Q9Y5Q8)	-0.04 (inactive)
GSTO1 (UniProt P78417)	-0.009 (inactive)
HECTD1 (UniProt Q9ULT8)	-0.111 (inactive)
FRA10AC1 isoform 3 (UniProt Q70Z53)	-0.034 (inactive)
HBQ1 (UniProt P09105)	0.054 (inactive)
GEMIN5 (UniProt Q8TEQ6)	-0.046 (inactive)
IFRD2 isoform 2 (UniProt Q12894)	0.153 (inactive)
HIC2 (UniProt Q96JB3)	0.075 (inactive)
GGT7 (UniProt Q9UJ14)	0.026 (inactive)
FUT8 (UniProt Q9BYC5)	-0.008 (inactive)

compound: Cc1nc(Nc2n[nH]c3c2CN(C(=O)N[C@H](CN(C)C)c2ccccc2)C3(C)C)c2sccc2n1; assay: as above
Method in brief: as §1

Target	log2 fold change
FDPS (UniProt P14324)	0.035 (inactive)
GLUD1 (UniProt P00367)	0.266 (active)
GLRX3 (UniProt O76003)	-0.022 (inactive)
GTF3A (UniProt Q92664)	-0.219 (inactive)
GLS (UniProt O94925)	-0.069 (inactive)
GUSB (UniProt P08236)	-0.115 (inactive)
FERMT3 (UniProt Q86UX7)	-0.053 (inactive)
GSK3A (UniProt P49840)	0.308 (active)
HLTF (UniProt Q14527)	-0.193 (inactive)
HTATIP2 isoform 3 (UniProt Q9BUP3)	-0.056 (inactive)
HMGN1 (UniProt P05114)	0.057 (inactive)
GTPBP6 (UniProt O43824)	0.069 (inactive)
HEATR5B (UniProt Q9P2D3)	-0.066 (inactive)
FUCA2 (UniProt Q9BTY2)	0.001 (inactive)
GALNT4 (UniProt Q8N4A0)	0.006 (inactive)
HAT1 (UniProt O14929)	-0.035 (inactive)
GHDC (UniProt Q8N2G8)	-0.001 (inactive)
IFNGR1 (UniProt P15260)	-0.015 (inactive)

Target	log2 fold change
HDAC2 (UniProt Q92769)	0.009 (inactive)
GALNT11 (UniProt Q8NCW6)	-0.068 (inactive)
HNRNPH1 (UniProt P31943)	-0.236 (inactive)
GOLPH3 (UniProt Q9H4A6)	-0.015 (inactive)
HMG20A (UniProt Q9NP66)	-0.02 (inactive)
FBXO9 (UniProt Q9UK97)	-0.354 (inactive)
GLUD2 (UniProt P49448)	0.21 (inactive)
GTF3C5 isoform 3 (UniProt Q9Y5Q8)	-0.167 (inactive)
GSTO1 (UniProt P78417)	-0.021 (inactive)
HECTD1 (UniProt Q9ULT8)	-0.141 (inactive)
FRA10AC1 isoform 3 (UniProt Q70Z53)	-0.039 (inactive)
HBQ1 (UniProt P09105)	-0.004 (inactive)
GEMIN5 (UniProt Q8TEQ6)	-0.315 (active)
IFRD2 isoform 2 (UniProt Q12894)	0.047 (inactive)
HIC2 (UniProt Q96JB3)	-0.446 (active)
GGT7 (UniProt Q9UJ14)	0.015 (inactive)
FUT8 (UniProt Q9BYC5)	0.006 (inactive)

compound: Cc1nc(Nc2ncc(C(=O)Nc3c(C)cccc3Cl)s2)cc(N2CCN(CCO)CC2)n1 [dasatinib]; assay: as above
Method in brief: as §1

Target	log2 fold change
FDPS (UniProt P14324)	-0.392 (inactive)
GLUD1 (UniProt P00367)	0.056 (inactive)
GLRX3 (UniProt O76003)	-0.054 (inactive)
GTF3A (UniProt Q92664)	-0.137 (inactive)
GLS (UniProt O94925)	-0.154 (inactive)
GUSB (UniProt P08236)	0.053 (inactive)
FERMT3 (UniProt Q86UX7)	-0.075 (inactive)
GSK3A (UniProt P49840)	-0.024 (inactive)
HLTF (UniProt Q14527)	-0.035 (inactive)
HTATIP2 isoform 3 (UniProt Q9BUP3)	-0.046 (inactive)
HMGN1 (UniProt P05114)	0.146 (inactive)
GTPBP6 (UniProt O43824)	0.028 (inactive)
HEATR5B (UniProt Q9P2D3)	-0.119 (inactive)
FUCA2 (UniProt Q9BTY2)	0.022 (inactive)
GALNT4 (UniProt Q8N4A0)	-0.021 (inactive)
HAT1 (UniProt O14929)	-0.044 (inactive)
GHDC (UniProt Q8N2G8)	0.027 (inactive)
IFNGR1 (UniProt P15260)	0.154 (inactive)

Target	log2 fold change
HDAC2 (UniProt Q92769)	0.007 (inactive)
GALNT11 (UniProt Q8NCW6)	-0.022 (inactive)
HNRNPH1 (UniProt P31943)	-0.083 (inactive)
GOLPH3 (UniProt Q9H4A6)	-0.123 (inactive)
HMG20A (UniProt Q9NP66)	0.052 (inactive)
FBXO9 (UniProt Q9UK97)	-0.056 (inactive)
GLUD2 (UniProt P49448)	-0.021 (inactive)
GTF3C5 isoform 3 (UniProt Q9Y5Q8)	-0.269 (inactive)
GSTO1 (UniProt P78417)	-0.007 (inactive)
HECTD1 (UniProt Q9ULT8)	-0.104 (inactive)
FRA10AC1 isoform 3 (UniProt Q70Z53)	-0.051 (inactive)
HBQ1 (UniProt P09105)	0.102 (inactive)
GEMIN5 (UniProt Q8TEQ6)	-0.099 (inactive)
IFRD2 isoform 2 (UniProt Q12894)	0.028 (inactive)
HIC2 (UniProt Q96JB3)	0.071 (inactive)
GGT7 (UniProt Q9UJ14)	-0.02 (inactive)
FUT8 (UniProt Q9BYC5)	0.031 (inactive)
